# Data: PubChem BioAssay (NCATS)
# Unmarked numbers belong to inactive results. Inconclusive results are not listed. Active and inactive are the calls of the source. Unless noted, the call rests on the fitted dose curve; in most records, active means well fitted curve in either direction with a large enough effect (not every such curve was filed as active); inconclusive means small, poorly fitted or top-dose-only effect, or another doubt; inactive means flat fitted curve, though single readings scatter.
# Tests used:
# [1] = test system: HIV-1 nucleocapsid protein NCp7 (binding to TG oligonucleotide); assay: HIV Nucleocapsid (AID 346; call rule not given here;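 further: potency means the concentration at half of the fitted maximal effect; potency is for inhibitors that block NC binding and lower polarization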); conditions: HIV-1 NC / fluorescein-TGTGTGTG probe, fluorescence polarization
# Outline: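 Fluorescence polarization binding of 100 nM HIV-1 NC to 10 nM fluorescein-labelled TG4xF oligonucleotide. Buffer was Hepes pH 7.5 with 250mM NaCl, 1uM ZnCl2, TCEP and 2-mercaptoethanol. Compounds were incubated 1 hr at room temperature before the read.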
# [2] = target: Lysosomal acid glucosylceramidase (Homo sapiens) (UniProt P04062); assay: Glucocerebrosidase-p2 (AID 348; in the data active means potency below about 10 µM; further: potency means the concentration at half of the fitted maximal effect); conditions: purified GBA, blue fluorogenic substrate, 40 min
# Outline: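 Normal human glucocerebrosidase (0.2 nM) with blue fluorogenic substrate (80 uM final) in citrate/phosphate pH 5.9 with 10mM sodium taurocholate, 0.01% tween-20; 40 min RT, NaOH/glycine stop; fluorescence Ex 365/Em 440; AC50 from a titration from 0.6 nM upwards.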
# [3] = AP1 Signaling Pathway (AID 357); conditions: ME-180 AP-1-bla reporter, EGF-induced, beta-lactamase ratio, 5 h; at 7.69 µM (top of the series) unless noted;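 further: ME-180 reporter cells stimulated with EGF at its EC50 level; on the % scale 0 is the no-effect control and ±100 the full control effect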
# Outline: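 Cells are seeded overnight, exposed to compound titrations and an EC50 level of EGF for 5 hours at 37 °C, then loaded with CCF4 dye for 2.5 hours. Beta-lactamase activity under the AP-1 element is read as a blue/green ratio.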
# [4] = target: Cytochrome P450 1A2 (Homo sapiens) (UniProt P05177); assay: p450-cyp1a2 (AID 410; calls by dose curve; further: potency means the concentration at half of the fitted maximal effect;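 on activity change, negative = inhibition: -100% = full effect of reference inhibitor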); conditions: recombinant CYP1A2, luciferin-ME demethylation, luminescence; series mostly up to 11.4 µM
# Outline: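 Luminescent demethylation readout: Luciferin-ME (100uM, equal to Km) turned over by 20nM CYP1A2 for 60 min at room temperature after NADPH regeneration addition, following 10 min compound preincubation. Normalization used 57 uM furafylline as full inhibition.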
# [5] = NFAT Signaling Pathway (AID 444); conditions: Jurkat NFAT-bla M1, carbachol, beta-lactamase ratio, 5 h; at 7.69 µM (top of the series) unless noted;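 further: carbachol stimulus at about its EC50 of 1 µM final; on the % scale 0 is the no-effect control and ±100 the full control effect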
# Outline: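 Jurkat cells carrying an NFAT-driven β-lactamase reporter and co-transfected muscarinic M1 receptor were treated with compound plus carbachol (1 uM final, an EC50 level) for 5 h at 37 °C. CCF4 loading followed for 1 h at RT; 460/530 nm ratio gave %activity.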
# [6] = Stat Signaling Pathway (AID 446); conditions: ME-180 (cervical carcinoma) SIE beta-lactamase reporter, IL-6 stimulated, 5 h; at 7.69 µM (top of the series) unless noted;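 further: ME-180 cervical cancer cells given 40 pM IL-6 alongside compound; SIE-controlled beta-lactamase reporter measured as 460/530 nm FRET emission ratio; on the % scale 0 is the no-effect control and ±100 the full control effect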
# Outline: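 Compound effects on IL-6-induced STAT reporter activity were measured in ME-180 cells. After overnight culture, cells were co-treated with 40 pM IL-6 for 5 hrs before beta-lactamase substrate loading at room temperature.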
# [7] = target: Glucocorticoid receptor (Homo sapiens) (UniProt P04150); assay: GR-GFP Redistribution (AID 450;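 active means compounds whose dose series gives a full or clear partial fitted curve of increased nuclear translocation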; further: potency means the concentration at half of the fitted maximal effect); conditions: U2OS GR-GFP nuclear translocation, laser cytometry, 2 h
# [8] = target: Glucocorticoid receptor (Homo sapiens) (UniProt P04150); assay: GR-EFC Redistribution (AID 451; calls by dose curve; further: potency means the concentration at half of the fitted maximal effect); conditions: CHO-K1 GR-EFC translocation, beta-gal luminescence, 2 h
# Outline: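 CHO-K1 cells stably expressing nuclear-localized β-gal enzyme acceptor and GR fused C-terminally to the enzyme donor fragment; ligand-driven nuclear translocation restores β-gal by complementation. Compounds titrated up to 46 uM final, 2 h at 37 °C; luminescence read.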
# [9] = target: Mitogen-activated protein kinase 10 (Mus musculus) (UniProt Q61831); assay: JNK3 AlphaScreen Assay (AID 530); conditions: JNK3 lysate, c-Jun phosphorylation; series mostly up to 57.1 µM;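 further: kinase came from lysate of stimulated human HepG2 cells; signal reports phosphorylation of biotinylated GST-cJun 1-79 at Ser73 with 10 µM ATP; on the % scale 0 is the no-effect control and ±100 the full control effect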
# Outline: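 Phosphorylation of biotinylated GST-cJun(1-79) at Ser73 is measured by AlphaScreen proximity luminescence. Enzyme is JNK3 in HepG2 lysates activated with interleukin-1beta and tumor necrosis factor alpha; ATP is 10 uM final.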
# [10] = target: 3',5'-cyclic-AMP phosphodiesterase 4B (Homo sapiens) (UniProt Q07343); assay: qHTS Assay for Inhibitors of PDE-IV (AID 607; active means well fitted activation curve with a large enough effect in the main read-out, with a control signal flat, not every such curve was filed as active; further: % of control where 0% means no effect); conditions: HEK293 ACTOne CNG channel cells, membrane potential fluorescence; series mostly up to 22.9 µM
# Outline: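 ACTOne HEK293 cells carry a modified cAMP-gated CNG channel and express endogenous PDE4; plated 1000 cells/well, compounds up to 22.9 uM final. Membrane-potential dye fluorescence (ex 535/em 590) was read; parental cells received 10 uM forskolin + 100 uM RO 20-1724.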
# [11] = target: Cytochrome P450 2D6 (Homo sapiens) (UniProt P10635); assay: qHTS Assay for Inhibitors and Substrates of Cytochrome P450 2D6 (AID 891; active means well fitted inhibition curve with a large enough effect; further: potency means the concentration at half of the fitted maximal effect; nearly all actives have a fitted effect of over 60% in size); conditions: recombinant CYP2D6, luciferin-ME EGE luminescence; series mostly up to 11.4 µM
# Outline: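 Luminescent read-out of luciferin formed by 5 nM human CYP2D6 demethylating 30 uM Luciferin-ME EGE (Km level) over 60 min at room temperature after NADPH regeneration addition. Data normalized to full inhibition by 1.43 uM quinidine.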
# Sequence of 3',5'-cyclic-AMP phosphodiesterase 4B (Homo sapiens) (Q07343 whole entry, looked up): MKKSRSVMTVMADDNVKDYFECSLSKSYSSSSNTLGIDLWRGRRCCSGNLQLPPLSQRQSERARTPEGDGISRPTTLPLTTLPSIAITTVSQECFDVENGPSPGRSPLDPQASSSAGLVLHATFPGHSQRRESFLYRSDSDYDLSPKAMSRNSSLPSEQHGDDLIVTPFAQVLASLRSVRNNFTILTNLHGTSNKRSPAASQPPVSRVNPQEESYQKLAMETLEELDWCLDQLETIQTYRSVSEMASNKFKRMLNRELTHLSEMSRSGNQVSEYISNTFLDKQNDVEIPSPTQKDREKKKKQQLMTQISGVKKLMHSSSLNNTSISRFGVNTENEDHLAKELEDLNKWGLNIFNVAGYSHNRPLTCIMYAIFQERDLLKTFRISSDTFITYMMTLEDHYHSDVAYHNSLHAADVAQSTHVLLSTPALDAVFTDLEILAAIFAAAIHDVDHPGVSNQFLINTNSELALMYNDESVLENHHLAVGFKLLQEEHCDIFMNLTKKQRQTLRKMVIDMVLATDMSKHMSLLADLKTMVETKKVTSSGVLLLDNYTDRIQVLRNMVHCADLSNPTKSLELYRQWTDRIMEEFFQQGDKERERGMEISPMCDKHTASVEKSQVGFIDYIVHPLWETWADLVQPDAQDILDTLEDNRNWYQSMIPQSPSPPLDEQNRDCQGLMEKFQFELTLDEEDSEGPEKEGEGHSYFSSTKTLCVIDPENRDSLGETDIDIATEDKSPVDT
# Sequence of Lysosomal acid glucosylceramidase (Homo sapiens) (P04062 whole entry, looked up): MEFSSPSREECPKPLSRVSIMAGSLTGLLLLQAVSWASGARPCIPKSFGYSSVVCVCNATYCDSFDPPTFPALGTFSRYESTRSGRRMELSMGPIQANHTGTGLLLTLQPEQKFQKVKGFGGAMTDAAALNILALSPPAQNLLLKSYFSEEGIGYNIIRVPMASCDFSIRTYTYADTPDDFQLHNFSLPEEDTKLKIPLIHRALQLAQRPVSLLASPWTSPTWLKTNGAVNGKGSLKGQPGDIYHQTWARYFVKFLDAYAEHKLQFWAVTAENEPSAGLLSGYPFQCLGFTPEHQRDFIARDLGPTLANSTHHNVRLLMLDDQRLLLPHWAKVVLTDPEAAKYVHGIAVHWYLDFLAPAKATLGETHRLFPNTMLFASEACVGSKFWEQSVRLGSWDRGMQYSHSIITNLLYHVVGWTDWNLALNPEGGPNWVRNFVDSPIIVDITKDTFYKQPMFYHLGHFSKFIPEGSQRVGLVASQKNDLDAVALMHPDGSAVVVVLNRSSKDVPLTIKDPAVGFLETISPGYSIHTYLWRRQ
# Sequence of Glucocorticoid receptor (Homo sapiens) (P04150 whole entry, looked up, the tested form may be a part): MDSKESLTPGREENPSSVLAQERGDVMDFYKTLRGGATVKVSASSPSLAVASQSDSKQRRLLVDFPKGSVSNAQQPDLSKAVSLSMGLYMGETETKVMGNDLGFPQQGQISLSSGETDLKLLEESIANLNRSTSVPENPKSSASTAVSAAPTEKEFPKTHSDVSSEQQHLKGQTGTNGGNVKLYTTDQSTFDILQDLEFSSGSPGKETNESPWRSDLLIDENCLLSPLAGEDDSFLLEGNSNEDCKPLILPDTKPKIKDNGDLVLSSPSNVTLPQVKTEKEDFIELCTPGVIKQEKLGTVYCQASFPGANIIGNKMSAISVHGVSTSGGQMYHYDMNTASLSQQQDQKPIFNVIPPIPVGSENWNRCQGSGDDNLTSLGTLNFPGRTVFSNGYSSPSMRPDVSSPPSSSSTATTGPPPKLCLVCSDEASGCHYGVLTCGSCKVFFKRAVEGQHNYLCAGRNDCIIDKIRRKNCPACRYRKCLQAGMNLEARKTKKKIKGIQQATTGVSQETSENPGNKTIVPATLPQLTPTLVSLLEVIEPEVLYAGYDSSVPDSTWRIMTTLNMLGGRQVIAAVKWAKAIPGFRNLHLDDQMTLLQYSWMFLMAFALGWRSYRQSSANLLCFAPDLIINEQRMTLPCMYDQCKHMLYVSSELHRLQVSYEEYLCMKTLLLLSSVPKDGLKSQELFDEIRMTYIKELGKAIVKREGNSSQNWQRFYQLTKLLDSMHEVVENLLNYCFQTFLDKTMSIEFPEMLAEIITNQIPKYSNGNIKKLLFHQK
# Sequence of Cytochrome P450 1A2 (Homo sapiens) (P05177 whole entry, looked up): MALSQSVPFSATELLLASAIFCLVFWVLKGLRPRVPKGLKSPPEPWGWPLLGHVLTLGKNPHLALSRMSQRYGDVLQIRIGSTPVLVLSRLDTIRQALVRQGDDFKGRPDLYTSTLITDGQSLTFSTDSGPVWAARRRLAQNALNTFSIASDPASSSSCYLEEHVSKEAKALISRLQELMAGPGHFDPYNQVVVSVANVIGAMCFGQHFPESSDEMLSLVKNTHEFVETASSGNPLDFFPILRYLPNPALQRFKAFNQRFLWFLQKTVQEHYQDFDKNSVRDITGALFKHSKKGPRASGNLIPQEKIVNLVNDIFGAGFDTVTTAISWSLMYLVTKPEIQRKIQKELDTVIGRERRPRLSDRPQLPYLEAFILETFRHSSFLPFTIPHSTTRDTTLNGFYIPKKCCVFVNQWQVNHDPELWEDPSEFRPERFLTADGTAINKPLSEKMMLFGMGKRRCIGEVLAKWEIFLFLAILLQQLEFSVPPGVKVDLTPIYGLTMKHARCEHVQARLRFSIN
# Sequence of Cytochrome P450 2D6 (Homo sapiens) (P10635 whole entry, looked up): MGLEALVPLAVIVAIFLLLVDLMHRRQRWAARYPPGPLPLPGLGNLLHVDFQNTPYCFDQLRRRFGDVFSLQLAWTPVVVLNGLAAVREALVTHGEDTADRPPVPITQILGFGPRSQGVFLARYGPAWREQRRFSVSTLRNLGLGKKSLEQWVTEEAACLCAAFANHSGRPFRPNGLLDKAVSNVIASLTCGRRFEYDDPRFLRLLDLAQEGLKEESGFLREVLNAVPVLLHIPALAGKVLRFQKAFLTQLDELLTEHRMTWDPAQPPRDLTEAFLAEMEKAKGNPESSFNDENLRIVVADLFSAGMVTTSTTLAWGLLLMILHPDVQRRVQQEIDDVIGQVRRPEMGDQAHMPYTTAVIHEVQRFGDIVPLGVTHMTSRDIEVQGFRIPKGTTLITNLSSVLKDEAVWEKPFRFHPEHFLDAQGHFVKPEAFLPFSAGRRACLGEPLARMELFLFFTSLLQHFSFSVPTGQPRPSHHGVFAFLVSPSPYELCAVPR
smiles,measurement,setting,value
COCCn1c(=O)cnc2cnc(Nc3ccccc3)nc21,Potency,[1],> 4 µM
CC[C@@]1(O)C(=O)OCc2c1cc1n(c2=O)Cc2cc3c(NC(=O)CN)cccc3nc2-1,Potency,[2],> 11.4 µM
same,"activity change, negative = inhibition",[3],-9.07%
same,"activity change, negative = inhibition",[4],-12.3% [at 2.29 µM]
same,"activity change, negative = inhibition",[5],-29.2%
same,"activity, negative = inhibition",[6],-20.5%
same,Potency,[7],> 46 µM
same,Potency,[8],> 9.22 µM
same,"activity change, negative = inhibition",[9],-2.05% [at 11.4 µM]
same,outcome,[10],inactive
CN(C)Cc1ccccc1-c1ccc2ncnc(N3CCOCC3)c2c1,Potency,[1],> 20 µM
c1ccc(CCN2CCOCC2)nc1,Potency,[2],> 11.4 µM
same,"activity change, negative = inhibition",[3],-2.6%
same,"activity change, negative = inhibition",[4],-3% [at 2.29 µM]
same,"activity change, negative = inhibition",[5],11.7%
same,"activity, negative = inhibition",[6],4.66%
same,Potency,[7],> 46 µM
same,Potency,[8],> 9.22 µM
same,"activity change, negative = inhibition",[9],1.44% [at 11.4 µM]
same,outcome,[10],inactive
CN(C)CCCc1c[nH]c2ccccc12,Potency,[2],> 11.4 µM
same,"activity change, negative = inhibition",[3],-7.94%
same,Potency,[4],inactive
same,"activity change, negative = inhibition",[5],-13%
same,"activity, negative = inhibition",[6],1.91%
same,Potency,[7],> 46 µM
same,Potency,[8],> 9.22 µM
same,"activity change, negative = inhibition",[9],3.98% [at 11.4 µM]
same,outcome,[10],inactive
N#Cc1ccc(CN2CC3(CCN(C(=O)c4cc(C(F)(F)F)cc(C(F)(F)F)c4)CC3)C2)cc1,Potency,[1],> 20 µM
N[C@@H](CSC1c2ccccc2-c2ccccc21)C(=O)O,Potency,[2],> 11.4 µM
same,"activity change, negative = inhibition",[3],0.63%
same,Potency,[4],2.51 µM (active)
same,"activity change, negative = inhibition",[5],-6.99%
same,"activity, negative = inhibition",[6],3%
same,Potency,[7],> 46 µM
same,Potency,[8],> 9.22 µM
same,"activity change, negative = inhibition",[9],-0.997% [at 11.4 µM]
same,outcome,[10],inactive
CCC1(CCSC(=N)N)C(=O)NC(=O)NC1=O,Potency,[2],> 11.4 µM
same,"activity change, negative = inhibition",[3],6.2%
same,"activity change, negative = inhibition",[4],-10.9% [at 2.29 µM]
same,"activity change, negative = inhibition",[5],1.26%
same,"activity, negative = inhibition",[6],-4.63%
same,Potency,[7],> 46 µM
same,Potency,[8],> 9.22 µM
same,"activity change, negative = inhibition",[9],3.03% [at 11.4 µM]
same,outcome,[10],inactive
CC(C)CN1CCCC2(CCN(C(=O)c3cccn3C)CC2)C1,Potency,[1],> 20 µM
Cn1cc(-c2nc3cnc(Oc4ccccc4)nc3n(C3CC3)c2=O)c2ccccc21,Potency,[1],> 20 µM
Cc1ccc(C2(c3ccc(C)c(O)c3C)CCN(C)CC2)c(C)c1O,Potency,[2],> 11.4 µM
same,"activity change, negative = inhibition",[3],2.94%
same,Potency,[4],5.01 µM (active)
same,"activity change, negative = inhibition",[5],3.1%
same,"activity, negative = inhibition",[6],3.48%
same,Potency,[7],> 46 µM
same,Potency,[8],> 9.22 µM
same,"activity change, negative = inhibition",[9],1.97% [at 11.4 µM]
same,outcome,[10],inactive
COc1ccc2[nH]cc(CCNc3ncnc4ccc(-c5ccccc5C#N)cc34)c2c1,Potency,[1],> 20 µM
COc1ccccc1CN1CCCC2(CCN(C(=O)Oc3ccccc3)CC2)C1,Potency,[1],> 20 µM
same,Potency,[2],> 11.4 µM
same,"activity change, negative = inhibition",[3],3.33%
same,Potency,[4],inactive
same,"activity, negative = inhibition",[6],1.52%
same,Potency,[8],> 46 µM
same,Potency,[9],inactive
same,outcome,[10],inactive
same,Potency,[11],3.98 µM (active)
Cn1cccc1C(=O)N1CCC2(CC1)CN(Cc1ccc(C#N)cc1)C2,Potency,[1],> 20 µM
COc1ccccc1-c1ccc2ncnc(NC3CC3)c2c1,Potency,[1],> 20 µM
CS(=O)(=O)N1CCC2(CCCN(C(=O)Nc3ccccc3)C2)CC1,Potency,[1],> 20 µM
O=[As](O)(O)c1ccc(N=Nc2ccc([As](=O)(O)O)cc2)cc1,Potency,[2],> 11.4 µM
same,"activity change, negative = inhibition",[3],2.76%
same,Potency,[4],inactive
same,"activity change, negative = inhibition",[5],2.59%
same,"activity, negative = inhibition",[6],4.67%
same,Potency,[7],> 46 µM
same,Potency,[8],> 9.22 µM
same,"activity change, negative = inhibition",[9],2.69% [at 11.4 µM]
same,outcome,[10],inactive
Cc1cnc(CNc2ncnc3ccc(-c4ccc(C(=O)N(C)C)cc4)cc23)cn1,Potency,[1],> 20 µM
Nc1nc(N)c(Cn2ccnc2)c(=O)[nH]1,Potency,[2],> 11.4 µM
same,"activity change, negative = inhibition",[3],-1.23%
same,Potency,[4],inactive
same,"activity change, negative = inhibition",[5],17.6%
same,"activity, negative = inhibition",[6],7.55%
same,Potency,[7],> 46 µM
same,Potency,[8],> 9.22 µM
same,"activity change, negative = inhibition",[9],2.41% [at 11.4 µM]
same,outcome,[10],inactive
Cc1cc[c]([Sb]2[O][C@H]([C@H](O)[C@H](O)C(=O)O)[C@@H](CO)[O]2)cc1,Potency,[2],> 11.4 µM
same,"activity change, negative = inhibition",[3],0.9%
same,Potency,[4],inactive
same,"activity change, negative = inhibition",[5],-5.69%
same,"activity, negative = inhibition",[6],4.3%
same,Potency,[7],> 46 µM
same,Potency,[8],> 9.22 µM
same,"activity change, negative = inhibition",[9],0.865% [at 11.4 µM]
same,outcome,[10],inactive
